IL-1B inflam inh – blocks inflammasome-driven IL-1 beta release | THP-1 LPS/ATP IL-1B secretion, AlphaLISA, 16 h; active compounds read low | activity change, % at 57.5 µM | hit rate 4.7% among 360,000 | AID 743279; in the data active = activity change below about -50%; inconclusive = mostly about -30% to -49%
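Secreted IL-1B measured by AlphaLISA bead assay after 16 h compound exposure of THP-1 cells; compounds (final up to 57.5 uM) added 1 h before LPS (250 ng/mL) and ATP (1.25 mM) stimulation; lower signal means less secretion.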
TDP1 cell noCPT – qHTS for Inhibitors of human tyrosyl-DNA phosphodiesterase 1 (TDP1): qHTS in cells in absence of CPT. hit rate 15% among 420,000. DT40 Tdp1-/- hTDP1 cells, no CPT, ATP luminescence, 48 h. Potency, µM (titrated, usually from 46.2 µM), without a hit: top-dose activity change, negative = growth inhibition, usual class: inhibitors; note: potency is the fitted concentration of half-maximal effect; nearly all actives have a fitted effect of over 55% in size
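Chicken DT40 Tdp1-/- cells stably complemented with human TDP1 were seeded at 400 cells/well with DMSO in place of 20 nM camptothecin. After compound pinning, cells grew at least 48 hr at 37 °C; viability read by CellTiter-Glo luminescence.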
ELG1 repair inh – blocks ELG1-dependent DNA repair in HEK293T cells. HEK293T ELG1-luciferase reporter, luminescence, 16 h; DNA damage induced by 5-fluorouridine. Potency, µM (series often up to 46.1 µM), for the others: at the highest dose activity change, negative = inhibition, hits mostly inhibitors. hit rate 2.3% among 330,000; note: potency is the fitted concentration of half-maximal effect; nearly all actives have a fitted effect of over 55% in size
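Overnight (16 hr) co-exposure of 2,000 cells/well to 5-fluorouridine and compound at 37 °C preceded detection. Luciferase was quantified via ONE-Glo luminescence; loss of signal denotes inhibition.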
HT1080 IDH1KD tx – HT-1080 IDH1 knockdown cell toxicity (counter line) | HT-1080 IDH1 knockdown viability, ATP luminescence, 48 h | Potency, µM (doses to about 46.1 µM), inactives show at the top dose activity, negative = toxicity, most hits filed as cytotoxic | hit rate 2% among 360,000;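 note: potency is the fitted concentration of half-maximal effect; 0% = DMSO wells and -100% = cell-free medium wells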
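Knockdown cells (IDH1KD HT-1080) received compounds 2 h after plating at 750 cells/well and were kept 48 h at 37 °C in 5% FBS RPMI. A CellTiter-Glo luminescence read gave % activity for curve fitting.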
TDP1 cell CPT – growth inhibition of DT40 Tdp1-/-;hTDP1 cells with camptothecin (screen for TDP1 inhibitors) | AID 686979 | hit rate 12% among 420,000 | Potency, µM (doses to about 46.2 µM), inactives show top-dose activity change, negative = growth inhibition, actives largely listed as inhibitors | chicken DT40 Tdp1-/-;hTDP1 cells + 20 nM CPT, ATP luminescence, 48 h; note: potency is the fitted concentration of half-maximal effect; nearly all actives have a fitted effect of over 55% in size
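Cell growth measured by CellTiter-Glo luminescence after a minimum 48 h, 37 C compound exposure with 20 nM CPT in Tdp1-knockout DT40 cells stably expressing hTDP1, seeded 400/well; qHTS titration format.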
HT1080-NT tox – kills 2HG-producing HT-1080-NT fibrosarcoma cells. HT-1080-NT fibrosarcoma viability, CellTiter-Glo ATP luminescence, 48 h. Potency, µM (highest dose often 46.1 µM), inactives show at the top dose activity, negative = less viability, actives largely listed as cytotoxic. hit rate 1.6% among 360,000. AID 686970;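 note: NT is the 2HG producing partner of a matched IDH1 knockdown line; potency is the fitted concentration of half-maximal effect; 0% = DMSO-treated cells and -100% = media-only wells without cells; nearly all actives have a fitted effect of over 55% in size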
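Toxicity toward the 2HG-producing NT line was scored as %Activity, normalised to DMSO and no-cell wells, from CellTiter-Glo luminescence after 48 hours' treatment.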
Numbers without * were called inactive; ? = inconclusive; / = no result given; ! = not confirmed by another sample; [ ] = remark or other dose. Compounds with a hit are over-represented: about 19% of the library has one in this group of screens. Unless noted, calls come from the whole dose curve; as a rule, active = well fitted curve in the direction sought with a large enough effect; inconclusive = small, poorly fitted or top-dose-only effect, or another doubt; inactive = no such curve, though single readings can be large; an effect the other way counts as inactive or inconclusive. Unless noted, % is set by controls: 0 for no effect and ±100 for the full control effect.

SMILES	IL-1B inflam inh	TDP1 cell noCPT	ELG1 repair inh	HT1080 IDH1KD tx	TDP1 cell CPT	HT1080-NT tox
CN(C(=O)Oc1ccc(Cl)c2cccnc12)c1ccccc1	-9.0	-15.5%	-1.8%	18.7%	-15.2%	15.5%
CCCCn1c(O)c(/C(CC)=N/N2CCCCC2c2cccnc2)c(=O)[nH]c1=S (configuration not stated)	-63.7*	?	?	?	?	?
CCOC(=O)CSc1ccc(C(=O)N2CCC3(CC2)OCCO3)cc1[N+](=O)[O-]	11.4	21.7%	-8.9%	0.0%	-8.3%	1.3%
CC(=O)Nc1ccc(OCCF)cc1	-9.3	1.4%	-12.3%	12.0%	11.6%	0.7%
CCP(=S)(CC)c1ccc(N(C)C)cc1	17.4	?	-6.0%	15.1%	?	-2.5%
Cc1ccc(C)c(C2(O)CC(C)N(C)CC2C)c1 (configuration not stated)	-1.4	?	-15.3%	2.0%	-14.8%	-1.9%
COc1ccc(OC)c([C@@H](O)[C@H](C)N)c1	/	-15.0%	/	/	-26.2%	/
O=[N+]([O-])c1cccc(NP(=O)(N2CC2)N2CC2)c1	-3.0	6.51µM*	/	-2.1%	2.06µM*	-1.2%
COc1cc(C(=O)OC2C[C@H]3CC[C@@H](C2)N3C)ccc1O (some centres not stated)	17.7	1.7%	-6.2%	1.5%	33.4%	2.2%
CCOC(=O)c1cccc(NC(=O)c2cnc(N3CCCCC3)c3ccccc23)c1	/	23.1µM*	/	/	18.4µM*	/
CN1CCN(Cc2nc3ccccc3c(=O)[nH]2)CC1	26.0	-7.5%	-0.7%	-8.9%	-27.7%	-6.5%[9.24 µM]
CN1CCC(O)(c2cccs2)C(C(=O)c2cccs2)C1 (configuration not stated)	-93.8*	3.66µM*	-11.4%	?	1.3µM*	23.1µM*
CN1CC[C@@]2(CCCN(C(=O)c3csnn3)C2)C1	/	-14.2%	/	/	2.2%	/
O=C(c1ccc(N2CCN(CCO)CC2)nc1)N1CCOCC1	4.2	18.2%	?	1.7%	-6.6%	-1.0%
C=C(C)c1cc2cc(C(C)=O)c(O)cc2o1	/	-3.5%[9.04 µM]	/	/	9.1%[9.04 µM]	/
Cc1cccc(OCC(O)CN2CC2)c1 (configuration not stated)	?	6.51µM*	/	15.8%	3.66µM*	3.4%
CCN1C[C@@]2(OC(=O)c3ccccc3NC(C)=O)CCC(OC)[C@@]34C5CC6C(OC)C[C@@](O)(C(CC23)[C@@H]14)C5(O)C6OC (some centres not stated)	/	4.4%	/	/	-2.6%	/
CC1CCC(NC(=O)c2cc3c(=O)n(C)c4ccccc4c3n2C)CC1 (configuration not stated)	0.0	?	?	-2.8%	9.2µM*	4.0%
C=CCN1CC[C@]23c4c5ccc(O)c4OC2C(O)CC[C@@]3(O)[C@H]1C5 (some centres not stated)	17.4	-4.6%	0.4%	7.6%	-5.0%	11.8%
CCN(CC)S(=O)(=O)c1cc(NC(=O)C(C)N2CC=C(c3ccccc3)CC2)ccc1C (configuration not stated)	-58.3*	6.51µM*	14.6µM*	-16.5%	8.2µM*	-1.4%
NC1(C(=O)O)CCCc2ccc(N(CCCl)CCCl)cc21 (configuration not stated)	14.1	2.31µM*	/	-5.0%	1.64µM*	1.8%
CC12CCC(O)CC1CCC1C2CCC2(C)C(C3=CC(=O)OC3)CCC12O (configuration not stated)	-65.1*	?	/	1.16µM*	?	1.46µM*
O=C1NCN(c2ccccc2)C12CCN(C(c1ccnc3ccccc13)c1nnnn1C1CCCCC1)CC2 (configuration not stated)	-2.7	?	/	6.1%	?	22.1%
Nc1c(C(=O)NCc2ccco2)c2nc3ccccc3nc2n1CCN1CCCCC1	-63.3*	23.1µM*	?	?	23.1µM*	?
CCOP(=O)(OCC)C(Cc1ccc(OC)c(OC)c1)N=C(c1ccccc1)c1ccccc1 (configuration not stated)	-11.2	?	/	-13.6%	?	-11.2%
SMILES	IL-1B inflam inh	TDP1 cell noCPT	ELG1 repair inh	HT1080 IDH1KD tx	TDP1 cell CPT	HT1080-NT tox
CSc1ccc(CN2CCC2(C)C(=O)Nc2cccc(NS(C)(=O)=O)c2)cc1 (configuration not stated)	0.0	23.1µM*	/	-23.0%	18.4µM*	-13.0%
CN(C)c1ccc(/C=C/[N+](=O)[O-])cc1	-63.6*	16.4µM*	?	23.1µM*	?	?
O=C(CN1CCN(C(=O)CNC(=O)c2ccc(-c3ccccc3)cc2)CC1)Nc1ccccc1Cl	?	13µM*	/	?	13µM*	?
CC(C)CNC(=O)c1c(N)n(Cc2ccc3c(c2)OCO3)c2nc3ccccc3nc12	?	?	?	16.4µM*	?	20.6µM*
CC(C)[C@H](N)C(=O)OCCOCn1cnc2c(=O)[nH]c(N)nc21	4.7	2.91µM*	0.9%	8.5%	1.84µM*	26.1%
CC(C)CCn1c(=O)c(C(=O)NCc2ccco2)c(O)c2ccccc21	-4.3	9.2µM*	?	16.5%	?	21.9%
CCOc1cc(/C=N/NC(=O)c2cccs2)ccc1OC(=O)N1CCOCC1	7.2	16.4µM*	?	-26.3%	?	-28.3%
Cc1cc(Oc2cc(NN3CCCCC3)c([N+](=O)[O-])cc2[N+](=O)[O-])ccc1[N+](=O)[O-]	-0.1	?	?	-2.8%	?	-4.1%
CCOC(=O)C1(CCc2ccccc2)CCN(C(C)CSC)CC1 (configuration not stated)	0.0	?	/	5.6%	?	-23.1%
C=Cc1ccc(Cn2c(C)c(CNCCc3cc(OC)ccc3OC)c(C(=O)O)c2C)cc1	/	13µM*	/	/	?	/
Cc1ccc(OCC(=O)N2CCN(C3CCC(c4ccccc4)CC3)CC2)cc1 (configuration not stated)	-8.5	?	-1.8%	-28.3%	?	-15.5%
COc1ccc(-n2c(O)c(C(C)=NCc3ccc4c(c3)OCO4)c(=O)[nH]c2=O)cc1	-12.3	8.5%	20.2%	1.2%	1.4%	-20.1%
CC12CC[C@H]3[C@@H](CCC4(O)C[C@H](O)CCC34/C=N/NC(=O)Cc3ccccc3)C1(O)CCC2C1=CC(=O)OC1 (some centres not stated)	-3.9	7.9%	-5.7%	?	14.2%	?
COc1ccc2c(c1OC)CN1CCc3cc4c(cc3C1C2)OCO4 (configuration not stated)	-9.3	?	-7.6%	-11.0%	20.6µM*	-17.3%

Compound activity: PubChem BioAssay, National Center for Advancing Translational Sciences (NCATS)
